From PubChem BioAssay
NPC1 promoter act: qHTS Assay for NPC1 Promoter Activators | Huh7 NPC1 promoter luciferase reporter, 24 h | Potency, µM (titrated, usually from 9.22 µM), for the others: top-dose activation, most hits filed as activators | hit rate 2.4% among 320,000; note: % of control where 0% means no effect; nearly all actives have a fitted effect of over 60% in size
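Luminescence read-out of NPC1 promoter-driven luciferase in stably transfected Huh7 cells; compounds delivered in DMSO and left 24 h at 37C, 5% CO2, qHTS titration format.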
SMN2 splice up: qHTS Assay for Enhancers of SMN2 Splice Variant Expression; HEK293 SMN2-luciferase splicing reporter, luminescence, 30-36 h; AID 1458, 2008; Potency, µM (titrated, usually from 46.1 µM), inactives show at the top dose activity change, positive = activation, usual class: activators; hit rate 2.8% among 210,000; note: % of control where 0% means no effect; nearly all actives have a fitted effect of over 55% in size
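qHTS luciferase splicing reporter: luminescence rises when SMN2 exon 7 is included in transfected HEK293 cells. Compound exposure lasted 30-36 h at 37C, with 4.5 mM final sodium butyrate as control, followed by a ONE-Glo read.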
FLuc modulator: qHTS profiling assay for firefly luciferase inhibitor/activator using purifed enzyme and Km concentrations of substrates (counterscreen for miR-21 project). Luciferin 4-monooxygenase (Photinus pyralis), P08659. purified FLuc, Km substrates, luminescence inhibition. Potency, µM (doses to about 57.5 µM), for the others: at the top dose activity change, negative = inhibition, hits mostly inhibitors. hit rate 6.9% among 360,000. AID 588342, 2011;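 note: plate controls were vehicle for no effect and reference inhibitor for full effect; nearly all actives have a fitted effect of over 55% in size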
Target sequence (P08659 whole entry, looked up): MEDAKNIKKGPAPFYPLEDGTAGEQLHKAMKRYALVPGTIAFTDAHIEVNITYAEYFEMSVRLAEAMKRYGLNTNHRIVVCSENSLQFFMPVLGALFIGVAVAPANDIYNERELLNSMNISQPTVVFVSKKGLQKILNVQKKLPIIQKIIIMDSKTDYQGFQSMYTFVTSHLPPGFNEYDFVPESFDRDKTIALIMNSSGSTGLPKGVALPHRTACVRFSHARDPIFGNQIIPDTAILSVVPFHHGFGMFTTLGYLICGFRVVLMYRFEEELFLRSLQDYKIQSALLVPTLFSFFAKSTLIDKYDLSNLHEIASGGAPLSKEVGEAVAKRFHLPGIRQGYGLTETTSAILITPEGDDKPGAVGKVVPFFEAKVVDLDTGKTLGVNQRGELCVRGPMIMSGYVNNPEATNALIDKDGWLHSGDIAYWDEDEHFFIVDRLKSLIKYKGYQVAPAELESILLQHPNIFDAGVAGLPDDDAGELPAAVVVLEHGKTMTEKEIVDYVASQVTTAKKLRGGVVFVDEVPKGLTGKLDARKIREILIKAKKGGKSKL
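Purified P. pyralis luciferase, 10 nM final, with Km-level 10 uM D-luciferin and 10 uM ATP in 50 mM Tris acetate pH 7.5, 10 mM Mg acetate, 0.01% Tween-20, 0.05% BSA; 6-point qHTS titration about 60 µM downward; luminescence read.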
ELG1 DNA repair: qHTS screen for small molecules that inhibit ELG1-dependent DNA repair in human embryonic kidney (HEK293T) cells expressing luciferase-tagged ELG1; Potency, µM (doses to about 46.1 µM), for inactives: at the top dose activity change, negative = inhibition, hits mostly inhibitors; AID 504467, 2011; hit rate 2.3% among 330,000; HEK293T ELG1-luciferase reporter, luminescence, 16 h; DNA damage induced by 5-fluorouridine; note: % is set by controls: 0 for no effect and ±100 for the full control effect; nearly all actives have a fitted effect of over 55% in size
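Luminescence from the luciferase reporter, measured 30 min after ONE-Glo reagent at room temperature, was the read-out. Beforehand, 2,000 cells per well were exposed for 16 hr at 37 °C to 5-fluorouridine together with compound or vehicle.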
ELG1 genotoxic: qHTS screen for small molecules that induce genotoxicity in human embryonic kidney (HEK293T) cells expressing luciferase-tagged ELG1 | hit rate 1.3% among 330,000 | Potency, µM (series often up to 46 µM), without a hit: top-dose activity change, positive = activation, actives largely listed as activators | HEK293T ELG1-luciferase reporter, luminescence, 16 h; note: % of control where 0% means no effect; nearly all actives have a fitted effect of over 60% in size
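Luminescence read-out: rising ELG1-luciferase signal, reflecting elevated ELG1 protein under genetic stress, flags genotoxic compounds. Cells were treated for 16 hr at 37 °C before ONE-Glo detection.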
Rab9 prom act: qHTS Assay for Rab9 Promoter Activators; Huh7 Rab9 promoter-luciferase reporter, luminescence, 24 h; Potency, µM (top dose mostly 9.22 µM), for inactives: at the top dose activation, negative = inhibition, hits mostly activators; hit rate 2.8% among 320,000; AID 485297, 2010; note: % of control where 0% means no effect; nearly all actives have a fitted effect of over 60% in size
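Huh7 cells stably carrying a Rab9 promoter-luciferase reporter, 1500 cells per well in OP-MEM I with 10% FBS, treated with compound 24 hours at 37C. Luciferase activity read by luminescence after 10 minutes with Amplite reagent.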
Numbers without * were called inactive; ? = inconclusive; · = no result shown. Sampled rows, rich in hits. Any-hit rate of the full collection: about 9.2%. Calls come from the whole dose curve; as a rule, active = well fitted curve in the direction sought with a large enough effect; inconclusive = small, poorly fitted or top-dose-only effect, or another doubt; inactive = no such curve, though single readings can be large; an effect the other way counts as inactive or inconclusive. Potency is the fitted concentration of half-maximal effect.

SMILES	NPC1 promoter act	SMN2 splice up	FLuc modulator	ELG1 DNA repair	ELG1 genotoxic	Rab9 prom act
COC(=O)/C(=C/c1c[nH]c2ccccc12)NC(C)=O	-3%	1%	3%	8%	-1%	-2%
CCc1ccc(-c2nc(CN3CCC(C(=O)NCCN(CC)c4ccccc4)CC3)c(C)o2)cc1	0%	-34%	-19%	21µM*	3%	-4%
COc1ccc(OC)c(CCNC(=O)CCn2nc(C)c3c(C)n(-c4ccccc4)nc3c2=O)c1	-3%	·	0%	-21%	-3%	-2%
O=C(c1ccc2c(=O)n3c(nc2c1)CCCCC3)N1CCCCC1	-3%	·	2%	?	1%	-5%
O=C1c2ccccc2-c2onc3c(Oc4ccccc4)cc(O)c1c23	9%	11µM*	?	?	?	1%
Cc1cccc(C(=O)OCc2cc(=O)n3nc(C4CC4)sc3n2)c1	·	·	-6%	·	·	·
COCCNC(=O)C1CCN(C(=O)c2cc3sccc3n2Cc2ccc(Cl)cc2)CC1	·	-39%	-9%	·	·	·
Cc1ccc(S(=O)(=O)N2CCOCC2)cc1NC(=O)CNCc1ccccc1Cl	-5%	·	15%	?	-2%	-3%
COC(=O)c1nnc(C(=O)NCc2ccccc2)c2[nH]c3ccc(OC)cc3c12	·	6%	·	·	·	·
c1cc2c(cc1-n1cnnn1)OCO2	2%	17%	-3%	0%	0%	7%
CCOc1ccc(NC(=O)Cn2cnc3nc4c(cc3c2=O)CCCC4)cc1	·	·	4%	·	·	·
N#Cc1ccccc1NC(=O)CN1C(=O)NC(Cc2c[nH]c3ccccc23)C1=O (centres undefined)	1%	·	9.5µM*	?	1%	0%
Cn1ccc(C(=O)NC(=S)Nc2ccc([N+](=O)[O-])cc2O)n1	2.2µM*	·	12µM*	?	12µM*	2.8µM*
Cc1ccc(S(=O)(=O)NCc2nc(-c3ccccc3)no2)cc1	-3%	·	1%	-8%	-4%	0%
CCC12CN3CC(C)(CN(C1)C3c1c[nH]c3ccccc13)C2=O (centres undefined)	·	-1%	-2%	·	·	·
COC(=O)c1ccc2nc(NC(=O)CSCC(=O)OCC(=O)c3ccccc3)sc2c1	11%	2%	17µM*	?	15%	11%
O=C(Nc1ccccc1F)c1oc2ccccc2c1NC(=O)C12CC3CC(CC(C3)C1)C2	·	-10%	4%	·	·	·
O=C(CN1C(=O)/C(=C/c2cccc(Br)c2)SC1=S)NCCCN1CCOCC1	5%	·	21µM*	29%	-3%	6%
O=C(Nc1cccc(-c2ccc(N3CCCCC3)nn2)c1)c1ccco1	4µM*	·	0.38µM*	?	1.6µM*	2.8µM*
c1ccc(Oc2ccc(-c3ccnc4nc(N5CCOCC5)nn34)cc2)cc1	-4%	-14%	-1%	18µM*	-10%	-7%
CCOC(=O)c1cccc(NC(=O)c2ccc(N(C)C)cc2)c1	0.4µM*	?	1.7µM*	?	8%	0.28µM*
O=C(O)/C=C/c1ccc(Oc2ncccn2)cc1	-4%	·	-2%	15%	0%	-4%
COc1cc(NC(=O)c2cccc3c2C(=O)N(C2CCCCC2)C3)cc(OC)c1OC	-11%	-11%	0%	4.6µM*	-14%	-4%
COc1ccc(S(=O)(=O)NCC(c2ccco2)N2CCOCC2)cc1OC (centres undefined)	·	·	-6%	·	·	·
